Data published in PubChem BioAssay (Tox21).
Where “and” joins values, the source holds several entries; their conditions need not be identical. Equal values may be shown once. Results filed as inconclusive are left out. Some compounds were tested as several samples or in several runs, with calls that do not always agree. Calls of active or inactive are those of the source. Unless noted, calls follow the shape of the full dose curve.

Assays:
[1] = qHTS assay to identify small molecule agonists of the peroxisome proliferator-activated receptor delta (PPARd) signaling pathway - cell viability counter screen (AID 743211; active = well fitted curve in the direction sought with a large enough effect in the repeat runs; an effect the other way counts as inactive or inconclusive; also: nearly all actives have a fitted effect of over 55% in size; also: potency is read from the fitted curve at half-maximal effect)
How it was run: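 Counter screen for cytotoxicity run in parallel with the PPARd reporter screen. Beta-lactamase reporter HEK293H cells exposed to compounds 17 h; ATP-based CellTiter-Glo luminescence quantified viability.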

[2] = qHTS assay to identify small molecule antagonists of the peroxisome proliferator-activated receptor delta (PPARd) signaling pathway - cell viability counter screen (AID 743213; active = well fitted curve in the direction sought with a large enough effect in the repeat runs; an effect the other way counts as inactive or inconclusive; also: nearly all actives have a fitted effect of over 50% in size; also: potency is read from the fitted curve at half-maximal effect)
How it was run: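 Cytotoxicity counter screen: CellTiter-Glo luminescence read 30 min after addition, in the same wells as the reporter assay. There, PPARd UAS-bla HEK293H cells (3000/well) were treated 17 h at 37 C with compound and 300 nM L165041.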

[3] = qHTS assay to identify small molecule antagonists of the farnesoid-X-receptor (FXR) signaling pathway - cell viability counter screen (AID 743221; active = well fitted cell-killing curve with a large enough effect in the repeat runs, not every such curve was filed as active; also: % is scaled to controls: 0 for no effect and ±100 for the full control effect; nearly all actives have a fitted effect of over 50% in size)
How it was run: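 Multiplexed counter screen: viability of FXR-bla HEK 293T cells under agonist stimulation by chenodeoxycholic acid (50 uM, final) and test compound for 16 h at 37 C, measured by CellTiter-Glo luminescence in the reporter wells.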

[4] = qHTS assay to identify small molecule agonists of the vitamin D receptor (VDR) signaling pathway - cell viability counter screen (AID 743224; active = well fitted curve in the direction sought with a large enough effect in the repeat runs; an effect the other way counts as inactive or inconclusive; also: nearly all actives have a fitted effect of over 50% in size; also: potency is read from the fitted curve at half-maximal effect)
How it was run: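 Here cell health was gauged by luminescent ATP detection (CellTiter-Glo, 30 min RT) in VDR-bla cells that had been incubated with test compounds for 16 h at 37C and 5% CO2.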

[5] = qHTS assay to identify small molecule antagonists of the vitamin D receptor (VDR) signaling pathway - cell viability counter screen (AID 743225; active = well fitted curve in the direction sought with a large enough effect in the repeat runs; an effect the other way counts as inactive or inconclusive; also: nearly all actives have a fitted effect of over 50% in size; also: potency is read from the fitted curve at half-maximal effect)
How it was run: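 HEK293T VDR-bla; cpd + 1a,25-(OH)2D3 3 nM final, 16 h 37C/5% CO2; B/G FRET substrate 2 h RT; then CellTiter-Glo 30 min RT, luminescence.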

[6] = qHTS assay to identify small molecule agonists of the NFkB signaling pathway - cell viability counter screen (AID 1159515); also: series mostly up to about 61 µM; % is scaled to controls: 0 for no effect and ±100 for the full control effect; nearly all actives have a fitted effect of over 55% in size
How it was run: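 5 hr compound treatment of NFkB-bla ME-180 cells (2,000/well, seeded overnight beforehand), followed by reporter substrate for 1.5 hr. CellTiter-Glo added afterward; luminescence after 30 min RT.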

[7] = qHTS assay to identify small molecule agonists of the endoplasmic reticulum stress response signaling pathway (AID 1159516; active = well fitted activation curve with a large enough effect in the signal ratio in the repeat runs, not every such curve was filed as active; the % refers to the signal ratio; also: % is scaled to controls: 0 for no effect and ±100 for the full control effect)
How it was run: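 Reporter HeLa cells (ESRE-beta-lactamase) underwent 5 hr compound incubation at 37 C and 5% CO2 in quantitative HTS format. Detection followed 2 hr of FRET substrate loading at room temperature.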

[8] = qHTS assay to identify small molecule agonists of the endoplasmic reticulum stress response signaling pathway - cell viability counter screen (AID 1159517)
How it was run: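 Counter-screen wells were identical to the reporter wells. Cells were plated at 1,500 per well and dosed for 5 hr, then read for luminescence 30 min after CellTiter-Glo addition.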

[9] = qHTS assay to identify small molecule antagonists of the retinoid-related orphan receptor gamma (ROR-gamma) signaling pathway - cell viability counter screen (AID 1159520; active = well fitted curve in the direction sought with a large enough effect in the repeat runs; an effect the other way counts as inactive or inconclusive; also: nearly all actives have a fitted effect of over 50% in size; also: potency is read from the fitted curve at half-maximal effect)
How it was run: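 Tet-on ROR gamma CHO cells were given compounds for 2 hr, then doxycycline hyclate at 1 uM final, and incubated 16 hr at 37 C. Viability was measured as ATP content by CellTiter-Glo luminescence.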

[10] = qHTS assay to identify small molecule agonists of the AP-1 signaling pathway - cell viability counter screen (AID 1159525); also: nearly all actives have a fitted effect of over 55% in size; also: potency is read from the fitted curve at half-maximal effect
How it was run: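 AP-1-bla ME-180 cells in Opti-MEM with 0.5% dialyzed FBS, compound exposure 5 h at 37 C in 15-point titration. Viability read in the same wells as ATP content by CellTiter-Glo luminescence, normalised to tetra-n-octylammonium bromide and DMSO controls.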

[11] = qHTS assay to identify small molecule agonists of the AP-1 signaling pathway (AID 1159526); also: % is scaled to controls: 0 for no effect and ±100 for the full control effect
[12] = target: Retinoic acid receptor RXR-alpha (Homo sapiens) (UniProt P19793); assay: qHTS assay to identify small molecule agonists of the RXR signaling pathway (AID 1159527); also: % is scaled to controls: 0 for no effect and ±100 for the full control effect; nearly all actives have a fitted effect of over 35% in size
Sequence of Retinoic acid receptor RXR-alpha (Homo sapiens) (P19793 whole entry, looked up): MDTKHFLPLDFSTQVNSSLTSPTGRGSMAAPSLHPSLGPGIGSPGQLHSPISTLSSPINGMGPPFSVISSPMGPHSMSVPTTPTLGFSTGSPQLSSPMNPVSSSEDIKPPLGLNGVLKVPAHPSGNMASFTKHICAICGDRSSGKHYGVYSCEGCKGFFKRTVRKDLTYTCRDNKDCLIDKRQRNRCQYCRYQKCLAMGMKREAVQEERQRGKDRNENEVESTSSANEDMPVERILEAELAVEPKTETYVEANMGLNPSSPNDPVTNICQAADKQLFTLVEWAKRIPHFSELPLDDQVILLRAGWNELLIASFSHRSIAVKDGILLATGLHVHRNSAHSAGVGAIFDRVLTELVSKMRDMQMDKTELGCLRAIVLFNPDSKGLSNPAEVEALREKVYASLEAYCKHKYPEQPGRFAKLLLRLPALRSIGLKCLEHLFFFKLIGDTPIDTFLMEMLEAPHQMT
How it was run: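 Cells plated at 2,000/well, rested 5 hr at 37 C, pin-dosed with DMSO compound solutions, incubated 16 hr, then loaded with B/G FRET substrate for 2 hr at RT before dual-emission fluorescence reading.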

[13] = target: Peroxisome proliferator-activated receptor delta (Homo sapiens) (UniProt Q03181); assay: qHTS assay to identify small molecule agonists of the peroxisome proliferator-activated receptor delta (PPARd) signaling pathway (AID 743212);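 also: HEK293H cells with PPARd UAS beta-lactamase reporter GeneBLAzer system; % is scaled to controls: 0 for no effect and ±100 for the full control effect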
Sequence of Peroxisome proliferator-activated receptor delta (Homo sapiens) (Q03181 whole entry, looked up): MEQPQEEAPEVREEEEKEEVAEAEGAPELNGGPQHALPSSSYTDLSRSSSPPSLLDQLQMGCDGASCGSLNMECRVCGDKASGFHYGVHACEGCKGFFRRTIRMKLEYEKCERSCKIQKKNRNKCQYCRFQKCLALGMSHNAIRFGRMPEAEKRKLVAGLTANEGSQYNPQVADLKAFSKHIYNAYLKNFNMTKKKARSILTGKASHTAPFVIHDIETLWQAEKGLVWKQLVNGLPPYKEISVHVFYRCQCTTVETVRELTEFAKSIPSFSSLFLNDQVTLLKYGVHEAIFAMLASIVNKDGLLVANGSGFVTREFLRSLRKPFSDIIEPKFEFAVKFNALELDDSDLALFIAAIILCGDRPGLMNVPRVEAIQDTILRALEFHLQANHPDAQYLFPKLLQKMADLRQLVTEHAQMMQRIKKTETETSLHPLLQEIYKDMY
How it was run: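 Quantitative high-throughput agonist screen in a HEK293H beta-lactamase reporter line under UAS control. Compounds in DMSO, at 37 C. Fluorescence read after 2 h with FRET substrate at room temperature.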

[14] = target: Peroxisome proliferator-activated receptor delta (Homo sapiens) (UniProt Q03181); assay: qHTS assay to identify small molecule antagonists of the peroxisome proliferator-activated receptor delta (PPARd) signaling pathway (AID 743215; active = well fitted inhibition curve with a large enough effect in the signal ratio in the repeat runs, not every such curve was filed as active; the % refers to the signal ratio;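 also: cells stimulated with agonist L165041 at 300 nM final during compound exposure; series mostly up to about 62 µM; % is scaled to controls: 0 for no effect and ±100 for the full control effect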)
How it was run: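 With L165041 present at 300 nM final, compounds were incubated 17 h at 37 C on PPARd UAS-bla HEK293H cells. A FRET-based beta-lactamase substrate was then applied for 2 h at room temperature and fluorescence intensity recorded.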

[15] = qHTS assay to identify small molecule agonists of the farnesoid-X-receptor (FXR) signaling pathway - cell viability counter screen (AID 743218; active = well fitted curve in the direction sought with a large enough effect in the repeat runs; an effect the other way counts as inactive or inconclusive; also: % is scaled to controls: 0 for no effect and ±100 for the full control effect; nearly all actives have a fitted effect of over 45% in size)
How it was run: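 After 16 h at 37 C with test compounds, FXR-bla HEK 293T cells were given LiveBLAzer B/G substrate for 2 h at RT and then CellTiter-Glo; luminescence was taken after 30 min.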

[16] = target: Vitamin D3 receptor (Homo sapiens) (UniProt P11473); assay: qHTS assay to identify small molecule agonists of the vitamin D receptor (VDR) signaling pathway (AID 743222); also: % is scaled to controls: 0 for no effect and ±100 for the full control effect
Sequence of Vitamin D3 receptor (Homo sapiens) (P11473 whole entry, looked up): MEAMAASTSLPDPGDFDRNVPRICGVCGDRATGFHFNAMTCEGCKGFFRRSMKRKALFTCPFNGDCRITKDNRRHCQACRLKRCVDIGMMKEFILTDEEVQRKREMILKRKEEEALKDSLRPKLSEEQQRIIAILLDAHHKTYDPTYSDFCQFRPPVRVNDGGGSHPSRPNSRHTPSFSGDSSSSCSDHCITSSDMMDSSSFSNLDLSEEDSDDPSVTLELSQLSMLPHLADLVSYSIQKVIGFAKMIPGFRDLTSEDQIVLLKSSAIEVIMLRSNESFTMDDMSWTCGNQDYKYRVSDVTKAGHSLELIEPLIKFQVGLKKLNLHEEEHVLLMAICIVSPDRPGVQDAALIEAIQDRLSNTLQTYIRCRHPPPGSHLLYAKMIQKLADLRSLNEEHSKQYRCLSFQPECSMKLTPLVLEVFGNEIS
How it was run: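 VDR-bla cells were seeded, left 4 h, treated with compounds in DMSO for 16 h, incubated 2 h at RT with B/G FRET substrate, and read for fluorescence.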

[17] = target: Vitamin D3 receptor (Homo sapiens) (UniProt P11473); assay: qHTS assay to identify small molecule antagonists of the vitamin D receptor (VDR) signaling pathway (AID 743223; active = well fitted inhibition curve with a large enough effect in the signal ratio in the repeat runs, not every such curve was filed as active; the % refers to the signal ratio; also: % is scaled to controls: 0 for no effect and ±100 for the full control effect)
How it was run: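 Cells carrying a VDR-driven beta-lactamase reporter (VDR-bla) were co-treated with compound and 3 nM final 1alpha,25-dihydroxyvitamin D3 for 16 h at 37C; reporter activity was measured as FRET substrate fluorescence after 2 h at room temperature.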

[18] = target: Nuclear receptor ROR-gamma (Homo sapiens) (UniProt P51449); assay: qHTS assay to identify small molecule antagonists of the retinoid-related orphan receptor gamma (ROR-gamma) signaling pathway (AID 1159521; active = well fitted curve in the direction sought with a large enough effect in the repeat runs; an effect the other way counts as inactive or inconclusive; also: nearly all actives have a fitted effect of over 50% in size; also: potency is read from the fitted curve at half-maximal effect)
How it was run: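 Cells were plated, rested 4 h at 37 C, exposed to compounds for 2 h, then given 1 uM final doxycycline hyclate to induce RORγ expression. After 16 h, ONE-Glo luminescence from the ROR response element reporter was measured.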

Measured: Potency

CCCCCCCCCCCCOS(=O)(=O)O
55 µM (active) and inactive: [10]
34.7 µM (active) and inactive: [5]
38.9 µM (active) and inactive: [1] | [2]
inactive: [3] | [4] | [6] | [7] | [8] | [9] | [11] | [12]

O=C(O)CC(O)(CC(=O)O)C(=O)O
not listed: [18]
inactive: all other assays above

COc1ccccc1N
not listed: [13] | [14] | [15] | [16] | [17]
inactive: all other assays above

C=CCOC(Cn1ccnc1)c1ccc(Cl)cc1Cl (centres undefined)
54.9 µM (active) and inactive: [4]
49 µM (active) and inactive: [1]
active: [18] 21.8 µM and 29.8 µM
not listed: [7] | [11] | [13] | [14] | [15]
inactive: all other assays above

CCCC[N+]1(C)CCCCC1
not listed: [13] | [14] | [15]
inactive: all other assays above

CCCCCCCCCCn1cc[n+](C)c1
active: [1] 4.41 µM and 24.6 µM and 35.6 µM | [2] 22.1 µM | [18] 7.73 µM [middle of 5 runs]
inactive: [3] | [6] | [9] | [10] | [11]

Nc1ccc(-c2ccc(N)c(Cl)c2)cc1Cl
active: [18] 68.6 µM
inactive and 48.6 µM (active): [9]
not listed: [7] | [13] | [14] | [15]
inactive: all other assays above

CC(=O)O
not listed: [13] | [14] | [15] | [16] | [17] | [18]
inactive: all other assays above

CC[N+](CC)(CC)CC
not listed: [13] | [14] | [15]
inactive: all other assays above
